Screens from PubChem.
Most compounds without a hit are left out; they make up all but 3.7% or so of the library.
PfHsp90 set2: inhibits growth of yeast expressing Plasmodium falciparum Hsp90; S. cerevisiae expressing PfHsp90, BacTiter-Glo ATP, 48 h; yeast lacking PDR1 and PDR3 efflux regulators; inhibition, % at 9.4 µM; 0.32% of 310,000 active;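 active = every replicate shows inhibition above about 80%, whatever the replicate mean, limit read from the data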;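 also: 0% = DMSO neutral controls and 100% = 20 µM radicicol positive controls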
V-ATPase pHluor: regulators of yeast V-ATPase proton transport. S. cerevisiae, pHLuorin cytosolic pH fluorescence. response, % at 10 µM. 0.37% of 350,000 active. AID 504577; in the data active = response mostly above about 7.3%, no sharp cut-off; inactive = mostly below about 5.4%; also: actives read high
TIM10 inh: TIM10 yeast growth inhibition; S. cerevisiae TIM10 strain growth, BacTiter-Glo luminescence, 24 h; inhibition, % at 10 µM; 1.4% of 330,000 active; AID 463195;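 active = inhibition of 40% or more at the single tested concentration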;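 also: wild-type TIM10 isogenic control strain grown at permissive 25 °C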
tim10-1 inh: inhibits growth of tim10-1 mutant yeast; S. cerevisiae tim10-1 ts strain growth, BacTiter-Glo, 24 h; inhibition, % at 20 µM; 2.2% of 330,000 active; AID 463190;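 active = inhibition of at least 40%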;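 also: mutant grown at 25 °C; 0% = DMSO wells with yeast and 100% = wells holding no yeast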
tim23-1 inh: inhibits growth of tim23-1 mutant yeast; S. cerevisiae tim23-1 growth, BacTiter-Glo luminescence, 24 h; inhibition, % at 20 µM; 1.3% of 330,000 active; AID 463212;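 active = growth inhibition of the mutant yeast at or above 50%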;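 also: temperature-sensitive mutant grown at 25 °C; plate controls were DMSO-treated mutant yeast for no effect and medium wells lacking yeast for full effect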
tim10 confirm: TIM10 yeast growth inhibition, confirmed; shares compounds with TIM10 inh; S. cerevisiae tim10 strain growth, BacTiter-Glo luminescence, 24 h; inhibition, % at 10 µM; 63% of 4,600 active;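 active = inhibition of yeast growth at or above a set limit in either of two replicates at 10 µM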;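 also: this counterscreen used the strain with wild-type TIM10; 0% = yeast with DMSO and 100% = medium wells lacking yeast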
Numbers without * were called inactive.

Results for CCOc1ccc(OCCCC(=O)ON=C(N)c2ccccc2C)cc1 ?
PfHsp90 set2: 27; V-ATPase pHluor: 1; TIM10 inh: 8; tim10-1 inh: 16; tim23-1 inh: 15

Results for Cc1ccc(C)c(Nc2ncccc2C(=O)NCc2cccs2)c1 ?
PfHsp90 set2: -19; V-ATPase pHluor: 1; TIM10 inh: 45*; tim10-1 inh: 40; tim23-1 inh: 49; tim10 confirm: 44*

Results for O=C1NC[C@H](Cc2ccccc2)N(CC2CCN(CCc3ccc(-c4ccccc4)cc3)CC2)C1=O ?
PfHsp90 set2: 9; V-ATPase pHluor: 0

How did COc1ccccc1C(=O)Nc1ccc(C(=O)O)cc1 do in these assays?
V-ATPase pHluor: -7; TIM10 inh: 12; tim10-1 inh: -4; tim23-1 inh: 14

Results for O=C1c2ccccc2C(=O)C1c1ccc2ccccc2n1 ?
V-ATPase pHluor: -26; TIM10 inh: 58*; tim10-1 inh: 31; tim23-1 inh: 26; tim10 confirm: 46*

What do the screens show for `O=C(NC1CCc2ccccc21)c1cc(COc2ccc(F)cc2Cl)on1` (configuration not stated)?
PfHsp90 set2: 17; V-ATPase pHluor: -4; TIM10 inh: 68*; tim10-1 inh: 12; tim23-1 inh: 15; tim10 confirm: -1

How did COC(=O)[C@]1(C)N[C@H](CN(C)S(=O)(=O)c2ccc(-c3ccccc3)cc2)[C@@H]2C(=O)N(C)C(=O)[C@@H]21 do in these assays?
PfHsp90 set2: -8; V-ATPase pHluor: -2; TIM10 inh: 8; tim10-1 inh: -13; tim23-1 inh: 3

How did N#CC(C#N)=C1C=CC=CN1/C(=C\c1ccccc1)C(=O)c1cccs1 do in these assays?
PfHsp90 set2: -2; V-ATPase pHluor: 7; TIM10 inh: 43*; tim10-1 inh: 37; tim23-1 inh: 21; tim10 confirm: 18

Results for O=C(N/N=C/c1ccccn1)c1cc(-c2ccc3ccccc3c2)n[nH]1 ?
PfHsp90 set2: -15; V-ATPase pHluor: 11; TIM10 inh: 60*; tim10-1 inh: 27; tim23-1 inh: 40; tim10 confirm: -23

Results for CCOc1ccc(N(C(C)C(=O)NC2CCCCCC2)S(C)(=O)=O)cc1 (configuration not stated) ?
PfHsp90 set2: -5; V-ATPase pHluor: -2; TIM10 inh: -5; tim10-1 inh: 15; tim23-1 inh: 15

Results for Nc1nonc1C(=O)NCCN=Cc1cc(Cc2ccccc2)cc(Br)c1O ?
PfHsp90 set2: 123*; V-ATPase pHluor: -4; TIM10 inh: 51*; tim10-1 inh: 13; tim23-1 inh: -56; tim10 confirm: 67*

Results for Cc1cc(NC(=O)c2ccc([N+](=O)[O-])o2)ccc1NC(=O)c1ccco1 ?
PfHsp90 set2: -2; V-ATPase pHluor: -1

Results for C=CCn1c(SCC(=O)Nc2cc(C)on2)nnc1-c1ccncc1 ?
V-ATPase pHluor: -1

What do the screens show for `Cc1cc2nc(C)n3c4ccccc4nc3n2n1`?
PfHsp90 set2: 19; V-ATPase pHluor: 1; TIM10 inh: 59*; tim10-1 inh: 38; tim23-1 inh: 43; tim10 confirm: 45*

Results for O=C(Nc1ccc(Cl)c(Cl)c1)O/N=C/c1ccncc1 ?
PfHsp90 set2: 3; V-ATPase pHluor: 2; TIM10 inh: 43*; tim10-1 inh: 29; tim23-1 inh: 8; tim10 confirm: -24

Results for O=C(Nc1ccc2c(c1)nc1n2CCSC1)c1ccccc1 ?
PfHsp90 set2: -1; V-ATPase pHluor: 1; TIM10 inh: 66*; tim10-1 inh: 39; tim23-1 inh: 40; tim10 confirm: 67*

How did O=C(c1ccccc1)c1c[nH]cc1-c1ccccc1 do in these assays?
PfHsp90 set2: -28; V-ATPase pHluor: 3; TIM10 inh: 5; tim10-1 inh: 13; tim23-1 inh: 6

How did NC(=O)CC[C@H](NC(=O)OCc1ccccc1)C(=O)OCc1ccc(Cl)cc1 do in these assays?
PfHsp90 set2: -3; V-ATPase pHluor: 0; TIM10 inh: 45*; tim10-1 inh: 15; tim23-1 inh: 14; tim10 confirm: -10

Results for S=c1[nH]c2ccc3ccccc3c2[nH]1 ?
PfHsp90 set2: -1; V-ATPase pHluor: -6; TIM10 inh: 17; tim10-1 inh: 19; tim23-1 inh: 21

How did CCCCNC(=O)NNC(=O)c1cc(C)on1 do in these assays?
PfHsp90 set2: 9; V-ATPase pHluor: -4; TIM10 inh: 2; tim10-1 inh: -13; tim23-1 inh: 13

Results for CCOC(=O)N/N=C/c1ccccc1OCc1ccc(Cl)cc1 ?
PfHsp90 set2: -7; V-ATPase pHluor: -4; TIM10 inh: 44*; tim10-1 inh: 32; tim23-1 inh: 47; tim10 confirm: 33*

How did S=C(Nc1ccccc1)Nc1cc(Cl)ccc1Oc1ccccc1 do in these assays?
PfHsp90 set2: 5; V-ATPase pHluor: 3; TIM10 inh: 48*; tim10-1 inh: 35; tim23-1 inh: 46; tim10 confirm: -7

How did COc1cccc(CN(C)C(=O)c2ccc(COc3ccc(Cl)cc3)cc2)c1OC do in these assays?
PfHsp90 set2: 23; V-ATPase pHluor: 0; TIM10 inh: 2; tim10-1 inh: 18; tim23-1 inh: 30

Results for COc1ccc(-n2cnc3scc(-c4ccc(OC)c(OC)c4)c3c2=O)cc1 ?
PfHsp90 set2: -4; V-ATPase pHluor: -8; TIM10 inh: 40*; tim10-1 inh: 37; tim23-1 inh: 41; tim10 confirm: -1

How did O=C(N/N=C/c1cccs1)c1ccc2ccccc2c1 do in these assays?
PfHsp90 set2: 16; V-ATPase pHluor: -3; TIM10 inh: 47*; tim10-1 inh: 10; tim23-1 inh: 44; tim10 confirm: 27

Results for Fc1ccc2[nH]c3c(c2c1)CN(C(=S)NCc1ccccc1)CC3 ?
PfHsp90 set2: 8; V-ATPase pHluor: 3; TIM10 inh: 41*; tim10-1 inh: 29; tim23-1 inh: 49; tim10 confirm: 38*

How did CCOc1cc(S(=O)(=O)NCc2cccnc2)c(C)cc1C do in these assays?
PfHsp90 set2: 2; V-ATPase pHluor: -4; TIM10 inh: 21; tim10-1 inh: 15; tim23-1 inh: 5

Results for COCCn1c(C23CC4CC(CC(C4)C2)C3)n[nH]c1=S ?
PfHsp90 set2: -9; V-ATPase pHluor: -2; TIM10 inh: 26; tim10-1 inh: 30; tim23-1 inh: 27

How did O=C(Oc1ccc(OC(=O)c2ccco2)c(S(=O)(=O)c2ccc(Cl)cc2)c1)c1ccco1 do in these assays?
PfHsp90 set2: -53; V-ATPase pHluor: -29; TIM10 inh: 49*; tim10-1 inh: 25; tim23-1 inh: 32; tim10 confirm: -6

What do the screens show for `COc1ccccc1C(=O)NCCC(=O)Nc1ccc(S(=O)(=O)N2C(C)CCCC2C)cc1` (configuration not stated)?
PfHsp90 set2: -19; V-ATPase pHluor: 3; TIM10 inh: 3; tim10-1 inh: 12; tim23-1 inh: 16
